Hit rate of the full screen: of about 330,000 compounds, about 1,700 (0.52%) were called active. Shown is part of a subset that was picked to be rich in actives. A number with no mark means an inactive call.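 The calls were made as follows: active = GFP response versus DMSO above a set limit, roughly screen mean plus 3 SD (cut at about 180% in these data); inconclusive = fewer than 70 cells counted for a yeast strain; inactive = the rest.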
Experiment: TOR pathway GLN3 branch reporter MEP2-GFP changes – S. cerevisiae, multiplex flow cytometry, MLPCN library, primary screen (AID 2016);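 also: median GFP fluorescence of the barcode-gated MEP2-GFP cells per well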
Details: S. cerevisiae MEP2-GFP strain, 3 h, at 10 µM, stronger effect = higher value, 100% = DMSO control level

SMILES | GFP response vs DMSO
Nc1c(-c2ccccc2)nnn1Cc1ccccc1 | 96.3%
O=C(c1ccco1)N(Cc1nc2ccccc2c(=O)[nH]1)C1CCCC1 | 271% [may fluoresce violet] (active)
CCOc1ncccc1C(=O)OCC(=O)N1c2ccccc2CC1C (centres undefined) | 92.2%
COc1cc(C(=O)Nc2cc(C(F)(F)F)ccc2N2CCOCC2)ccc1O | 106%
CCN(CC(=O)NCc1cccs1)C(=O)c1ccc(OC)c(S(=O)(=O)N2CCOCC2)c1 | 96%
CCc1nc2ccccc2n(CCOCCOCCn2c(=O)c(CC)nc3ccccc32)c1=O | 105%
CC(C)CC(CO)N1CCN(C(=O)c2ccc(Cl)cc2Cl)CCC1=O (centres undefined) | 96.1%
COc1ccc(CCNC(=O)c2ccccc2-c2ccccc2C(=O)O)cc1OC | 93%
CCC(C)(C)NC(=O)C(c1ccc(O)cc1)N(C(=O)Cn1nnc2ccccc21)c1ccc(NC(C)=O)cc1 (centres undefined) | 93.5%
Cc1nn(C)c(C)c1C(C)NC(=O)c1ccc(OC2CCN(Cc3ccccn3)CC2)cc1 (centres undefined) | 111%
COCC(C)OC(=O)c1c(N)n(CCCN2CCOCC2)c2nc3ccccc3nc12 (centres undefined) | 210% [may fluoresce violet] (active)
COc1ccc(CNC(=O)C2CCN(C(=O)c3ccccc3)CC2)cc1 | 96.9%
CCc1ccccc1OCC(=O)Nc1ccc2c(c1)OCCO2 | 366% [may fluoresce violet] (active)
CC(CN1CCOCC1)OC(=O)c1ccc(C(C)(C)C)cc1 (centres undefined) | 110%
Cc1ccc(C23CC4CC(CC(C(=O)NCC(=O)O)(C4)C2)C3)cc1 | 292% [may fluoresce violet] (active)
CC(=N\NC(=O)c1cc(Br)ccc1O)/C(=N/O)C(=O)Nc1ccccc1 | 102%
COc1ccc(-c2nc(N)sc2C2(O)C(=O)Nc3c(Br)cc(F)cc32)cc1OC (centres undefined) | 103%
O=C(C1Cc2ccccc2CN1C(=O)c1ccco1)N1CCN(c2ccccc2)CC1 (centres undefined) | 93.4%
CCc1ccccc1S(=O)(=O)Cc1ccc(C(=O)NCCc2ccccc2)o1 | 109%
COc1c(O)ccc2c1CN1CCc3cc4c(cc3C1C2)OCO4 (centres undefined) | 205% (active)
O=C(COc1ccc(-n2cnnn2)cc1)Nc1ccccc1Cl | 240% [may fluoresce violet] (active)
O=C(CSc1ncnc2sccc12)N1CCN(C(=O)c2cccs2)CC1 | 105%

SMILES | GFP response vs DMSO
COc1ccc(CSc2nnnn2-c2ccc(C(=O)O)cc2)cc1 | 114%
Cc1ccc(SCCSc2ncccn2)cc1 | 106%
O=C(NC1CCCC1)C(=O)c1c[nH]c2ccccc12 | 90.7%
CCN1CCN(C(=O)N[C@@H](C(=O)N[C@@H]2C(=O)N3C(C(=O)O)=C(CSc4nnnn4C)CS[C@H]23)c2ccc(O)cc2)C(=O)C1=O | 94.9%
CCOC(=O)c1nnn(-c2nonc2-n2cccc2)c1CN1CCOCC1 | 92.2%
CC(C)(C)NC(=O)C(c1ccc(Cl)cc1)N(CCO)C(=O)c1snc(C(N)=O)c1N (centres undefined) | 97.4%
Cc1cccc(C)c1NC(=O)CS(=O)CC(=O)N1CCN(c2ccccc2)CC1 (centres undefined) | 102%
CCN(CC(=O)NC(=O)NCc1ccccc1)Cc1nc2ccccc2c(=O)[nH]1 | 98.5%
CC(=O)c1cccc(OCc2cc(C(=O)NC(C)Cc3cccnc3)no2)c1 (centres undefined) | 92.2%
COc1ccc(-c2nc3ccccc3c(=O)n2CCc2ccc(O)cc2)cc1 | 103%
C[n+]1ccc(/C=C/c2c[nH]c3ccccc23)cc1 | 403% (active)
CCCCc1c(O)nc2n(c1=O)CCS2 | 92.6%
Cc1noc(C)c1CCC(=O)N1CCCC(CO)(Cc2ccccc2)C1 (centres undefined) | 96.4%
O=[N+]([O-])c1ccc(N2CCNCC2)cc1NCc1cccnc1 | 309% [may fluoresce violet] (active)
O=C(N/N=C/c1cccnc1)c1ccc(NC(=O)c2ccc(F)cc2)cc1 | 99.6%
C/C(=N\NS(=O)(=O)c1ccc(Cl)cc1)c1ccc(NC(=O)c2ccco2)cc1 | 102%
Cc1ccc(Cl)c(OCC(=O)NN2CCN(C)CC2)c1 | 103%
CC(=O)C12CC(C)=C(C)CC1CC1C3CCC4=CC(=O)CCC4(C)C3CCC12C (centres undefined) | 101%
Cc1cc(C)c2nc(N(CCN(C)C)C(=O)/C=C/c3cccs3)sc2c1 | 110%
CCN(CC)Cc1cc(C(C)=O)ccc1O | 103%
CNS(=O)(=O)c1cccc(C(=O)NC2CCCc3ccccc32)c1 (centres undefined) | 102%
CCC(=C/c1sc2ccc3ccccc3c2[n+]1C)/C=C1\Sc2ccc3ccccc3c2N1C | 285% (active)
